# Data as given in PubChem BioAssay (NCATS).
# Several values for one entry are separate records, joined by “and”; a condition that tells them apart may be missing. Equal values may be shown once. Activity calls are given as the source filed them. Where a call stands in place of a potency, no number is given. Calls come from the whole dose curve; as a rule, active = well fitted cell-killing curve with a large enough effect; inconclusive = small, poorly fitted or top-dose-only effect; inactive = flat fitted curve, though single readings scatter.
# Test: MultiTox-Fluor Cytotoxicity Assay - LYMP1-003 - Live Cells (AID 962)
# Details: LYMP1-003 lymphoblastoid cells, MultiTox-Fluor live-cell protease fluorescence; series mostly up to 92.2 µM
# Source text: NIH Chemical Genomics Center [NCGC]
# NIH Molecular Libraries Screening Centers Network [MLSCN]
# National Institutes of Environmental Health Sciences [NIEHS]
# National Toxicology Program [NTP]
# We have developed a 1536-well cell-based assay for quantitative high throughput screening (qHTS) against a number of cell lines to determine in vitro cytotoxicity of small molecules. This particular assay uses a human lymphoblastoid cell line (LYMP1-003) purchased from Coriell Institute.
# NCGC Assay Protocol Summary:
# The MultiTox-Fluor Cytotoxicity Assay (Promega) is a homogeneous method to simultaneously measure the relative number of live and dead cells in culture by detecting changes in cell membrane integrity. There are two fluorogenic peptide substrates in the assay reagent. Viable cells are determined when the cell-permeant substrate (GF-AFC) enters the cell and is cleaved by protease from live cells resulting in liberated fluorophore. This live-cell protease activity restricted to viable cells is proportional to cell number. The dead cells are determined by using fluorogenic cell-impermeant peptide substrate (bis-AAF-R110) which cleaved by dead cell proteases leaking from damaged cell membrane.
# Using the MultiTox-Fluor Cytotoxicity Assay, the relative number of live cells was measured in the lymphoblastoid cell line with complete culture medium following compound treatment for 16 hours. The assay was performed in opaque black Kalypsys 1536-well plates. In the screen, tetraoctylammonium bromide was used as positive control. Library compounds were measured for their ability to cause acute toxicity in the cell line, as reflected by a decrease in live cell protease activity, in a concentration-dependent manner. […] AC50 values were determined from concentration-response data modeled with the standard Hill equation.
# qHTS protocol for MultiTox-Fluor Cytotoxicity assay
# [Step] [Parameter] [Value] [Description]
# 1. Reagent; 5 uL; 2500 lymphoblastoid cells/well
# 2. Time; 5 hr; 37 C incubation
# 4. Controls; 23 nL; Tetraoctylammonium bromide 6.4pM to 92 uM
# 5. Time; 16 hr; 37 C incubation
# 6. Reagent; 5 uL; MuliTox-Fluor Assay reagent
# 7. Time; 60 min; Room Temperature
# 8. Detection; live-cell fluorescence (Ex/Em=405/510); EnVision plate reader
# Keywords: cell viability, cytotoxicity, lymphoblastoid cell line, fluorescence, NTPHTS, NTPHTS_NCGC, NIEHS, EPA, DSSTox, MLSMR, MLSCN, NIH Roadmap, qHTS, NCGC
# Potency is the fitted concentration of half-maximal effect.
row,SMILES,Potency
1,ClC=C(Cl)Cl,inactive
2,C[C@H]1CC[C@@H]2[C@@H](C)[C@H]3[C@H](C[C@H]4[C@@H]5CC=C6CC(O[C@@H]7O[C@H](CO)[C@H](O)[C@H](O[C@@H]8O[C@H](CO)[C@@H](O)[C@H](O)[C@H]8O)[C@H]7O[C@H]7O[C@@H](C)[C@H](O)[C@@H](O)[C@H]7O)CC[C@]6(C)[C@H]5CC[C@]34C)N2C1 (stereo partly specified),25.1 µM (active)
3,O=C/C=C/c1ccccc1,inactive
4,O=Cc1ccco1,inactive
5,O=C1CCO1,inactive
6,C[C@]12CCC(=O)C[C@@H]1CC[C@@H]1[C@@H]2CC[C@]2(C)[C@@H](O)CC[C@@H]12,inactive
7,CCCCCCCCOC(=O)c1ccccc1C(=O)OCCCCCCCC,inactive
8,NNC(N)=O,inactive
9,CC(C)CCON=O,inactive
10,CC(C)Nc1ccc(Nc2ccccc2)cc1,50.1 µM (active)
11,COC1=CC(=O)O[C@@H](/C=C/c2ccccc2)C1,inactive
12,O=[N+]([O-])c1ccc(F)c([N+](=O)[O-])c1,inactive
13,CC(C)(C)c1cc(O)ccc1O,inactive
14,Oc1cc(Cl)c(Cl)cc1Cl,inactive
15,O=CC=O,inactive
16,O=C1C=CC(=O)C=C1,inactive

row,SMILES,Potency
1,S=C=S,inactive
2,CCOC(=O)c1ccccc1C(=O)OCC,inactive
3,COc1ccc2c(c1OC)C(=O)OC2C1c2cc3c(cc2CCN1C)OCO3 (stereo unspecified),inactive
4,C[C@H]1CCC[C@H](O)CCCCCc2cc(O)cc(O)c2C(=O)O1,inactive
5,[Cl-].[Cl-].[Hg+2],15.8 µM (active)
6,C=CCN=C=S,inactive
7,O=[N+]([O-])c1ccccc1,inactive
8,[O]=[Cr](=[O])([OH])[O][Cr](=[O])(=[O])[OH],inactive
9,Clc1ccccc1Cl,inactive
10,O=C(O)C(Cl)(Cl)Cl,inactive
11,[O]=[Cd],inactive
12,ClCC1CO1 (stereo unspecified),inactive
13,O=C1C2CC=CCC2C(=O)N1SC(Cl)(Cl)Cl (stereo unspecified),12.6 µM (active) and 10 µM (active)
14,CCCCCl,inactive
15,ClC(Cl)(Cl)Cl,inactive
